Measured values published in PubChem BioAssay AID1233 (SRMLSC, 2008).
Measured potencies and affinities stand elsewhere. Calls of active or inactive are those of the source.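 The calls were made as follows: active = a dose-response curve fit returns a half-maximal inhibitory concentration, extrapolated values included; inactive = the fit returns no such concentration.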

biological target: HMG-CoA reductase [Enterococcus faecalis] (UniProt Q9FD70); assay: inhibitors of E. faecalis class II HMGR, confirmation, biochemical, Enterococcus faecalis (AID 1233);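 also: 0% = full reaction carrier wells and 100% = background wells lacking mevalonate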; details: purified E. faecalis HMGR, NADPH absorbance 340 nm kinetics; series mostly up to 100 µM; inhibition: at the top concentration

inhibition, inactive:
O=C(OCC(=O)N1CCN(C(=O)c2ccco2)CC1)c1cc(-c2ccco2)nc2ccccc12 -0.43%, Cc1cccc(OCC(=O)NNC(=O)CCc2ccccc2)c1 -2.38%, COc1cc(OC)cc(C(=O)NC(C(=O)O)C23CC4CC(CC(C4)C2)C3)c1 (stereo not drawn) -10.5%, CN(C)S(=O)(=O)c1ccc(NC(=O)N2CCOCC2)cc1 -2.88%, CCCCNC(=O)c1ccccc1NC(=O)CCSc1ccccc1 -7.76%, CCS(=O)(=O)CCn1c([N+](=O)[O-])cnc1C -4.31%, Cc1ccc(/C=C/C(=O)O)cc1S(=O)(=O)NCCCO -7.91%, O=[N+]([O-])c1ccc(C(=Nc2cccc3ccccc23)N2CCOCC2)cc1 -4.3%, Cc1cc(=O)[nH]c(SCC(=O)C23CC4CC(CC(C4)C2)C3)c1C#N 0.65%, O=C(NCc1ccccc1Cl)c1cc([N+](=O)[O-])ccc1Cl -4.55%, Cc1noc(C)c1CSc1nc2sc(C)c(C)c2c(=O)n1C1CCCC1 -0.73%, O=C(CN1CCN(Cc2ccc(F)cc2Cl)C1=O)NCCc1ccc(Cl)cc1 -0.91%, O=c1oc2ccccc2c(O)c1C=Nc1cccnc1 -2.21%, COc1ccc(OC)c(NC(=O)NNC(=O)CCCOc2ccc(Cl)cc2C)c1 -2.73%, NS(=O)(=O)c1ccc(CCN=C(NS(=O)(=O)c2cccs2)c2ccccc2)cc1 -5.75%, COC(=O)c1sccc1-c1ccc(C(=O)Nc2cccnc2)o1 -1.88%, COc1oc(-c2ccc(Cl)cc2)nc1C(F)(F)F -9.81%, CCOC(=O)c1nnn(-c2ccc(OC)cc2)c1N -6.25%, O=[N+]([O-])/C(=C\Nc1ccccc1Cl)S(=O)(=O)c1ccccc1 -3.66%, O=C(CCn1cnnn1)Nc1ccc(Cl)c(Cl)c1 -6.48%, O=C(CCc1nnc(CCCc2ccccc2)o1)NCCc1ccccc1 -5.36%, Fc1ccccc1CSc1nncn1NC/C=C/c1ccccc1 -5.49%, COc1ccc(Nc2ccc(S(=O)(=O)N3CCCCC3)cc2[N+](=O)[O-])cc1 7.35%, CN(Cc1nc(-c2cnccn2)no1)C1CC(C)(C)NC(C)(C)C1 -4.08%, Cc1cccc(-n2nc(C)cc2N)c1 -1.66%, O=C(Nc1ccc(N2CCCCC2)cc1)c1ccc2c(c1)OCCO2 -4.93%, COCC(C)NC(=O)CSc1nc(-c2ccccc2)c(-c2ccccc2)o1 (stereo not drawn) -5.68%, CCN(CC)CCOc1nc(C)nc2c1oc1ccccc12 -5.2%, Cc1ccc(S(=O)(=O)N2CCCC(C(=O)NCCCN3CCCCC3C)C2)cc1 (stereo not drawn) -0.54%, CC(C)(C)OC(=O)N1CCC[C@H]1c1nnc(SCc2ccccc2F)o1 -1.4%, S=C(NCCc1ccccc1)N1CCN(Cc2ccccc2)CC1 -0.76%, O=C(COc1cccc(NC(=O)c2ccco2)c1)c1ccc(F)cc1 1.51%, N#CCCCn1c(=O)oc2ccccc21 -2.84%, Cn1nnnc1SCC(=O)c1ccc(Br)s1 0.87%, COCCn1c(=N)c(C(=O)NCc2ccco2)cc2c(=O)n3cc(C)ccc3nc21 -6.17%, COc1cc(S(=O)(=O)Nc2ccccc2C)ccc1NC(=O)c1ccncc1 -5.86%, CCSc1nnc(NC(=O)CN2C(=O)C3CC=CCC3C2=O)s1 (stereo not drawn) -6.44%, O=C(Cc1ccc2c(c1)CCCC2)Nc1ccccc1Cl 2.77%
